SENP7 inh: inhibitors of human SENP7 protease | Q9BQF6 | recombinant SENP7, Z-RLRGG-aminoluciferin luminescence, 40 min | inhibition, % at 5 µM | 330,000 tested, 1.5% active | AID 434973;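 active = inhibition above about 50% at the single test dose, limit read from the data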;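 note: plate controls were DMSO with enzyme for no effect and no enzyme buffer wells for full effect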
Target sequence (Q9BQF6 706-1050 limits assumed): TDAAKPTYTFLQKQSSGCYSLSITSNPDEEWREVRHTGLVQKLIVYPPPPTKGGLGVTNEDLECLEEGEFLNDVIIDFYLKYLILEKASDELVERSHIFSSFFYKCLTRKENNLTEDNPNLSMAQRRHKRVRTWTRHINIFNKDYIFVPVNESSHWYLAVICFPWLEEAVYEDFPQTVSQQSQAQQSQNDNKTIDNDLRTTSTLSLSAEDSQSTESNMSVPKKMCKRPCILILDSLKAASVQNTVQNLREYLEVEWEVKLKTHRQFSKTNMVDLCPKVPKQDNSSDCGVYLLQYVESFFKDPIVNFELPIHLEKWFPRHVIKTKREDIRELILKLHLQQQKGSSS
SENP8 block-1: SENP8 (human) protease inhibition; Q96LD8; recombinant SENP8, Nedd8 substrate fluorescence; inhibition, % at 20 µM; 360,000 tested, 0.64% active; AID 602440; in the data active = inhibition mostly above about 40%, no sharp cut-off; inactive = mostly below about 27%
Target sequence (Q96LD8 whole entry, looked up): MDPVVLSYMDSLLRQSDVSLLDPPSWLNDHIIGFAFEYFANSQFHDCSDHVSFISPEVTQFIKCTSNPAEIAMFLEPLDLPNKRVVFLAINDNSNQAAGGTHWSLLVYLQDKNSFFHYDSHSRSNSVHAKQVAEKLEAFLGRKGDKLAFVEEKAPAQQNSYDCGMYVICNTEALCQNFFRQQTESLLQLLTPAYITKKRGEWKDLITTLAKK
C8 TRAIL sens: sensitizes caspase-8 expressing cells to TRAIL; inhibition (viability loss, TRAIL sensitization), % at 10 µM; 360,000 tested, 1% active; NB7+C8 cells + TRAIL, ATPlite viability luminescence; AID 624354;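 active = compounds causing at least 50% loss of cell viability in the single-dose screen, relative to plate controls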
SENP8 block-2: SENP8 protease inhibition; Q96LD8; purified SENP8, Z-RLRGG-aminoluciferin cleavage, luminescence; inhibition, % at 10 µM; 330,000 tested, 1.2% active; AID 2540; in the data active = inhibition above about 50%
SENP6 inh: SENP6 protease inhibition; Q9GZR1; Recombinant SENP6 catalytic domain, aminoluciferin luminescence; AID 2599; 330,000 tested, 1.8% active; inhibition, % at 10 µM;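 active = inhibition above about 50% at the single tested dose, limit read from the data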;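 note: plate controls were DMSO wells with enzyme for no effect and DMSO wells lacking enzyme for full effect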
PPC-1+TRAIL kill: kills PPC-1 cancer cells in the presence of TRAIL; cell killing (% activity), % at 4 µM or 5 µM; PPC-1 cells + TRAIL, ATPLite viability luminescence; 220,000 tested, 0.41% active; AID 1443;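 active = cell killing above 50% in the first pass at 4 µM, then a duplicate retest at 5 µM averaging 50% or more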;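 note: plate controls were cells with TRAIL plus DMSO for no effect and medium-only wells lacking cells for full effect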
SENP8 confirm: confirmation of human SENP8 protease inhibitors; shares compounds with SENP7 inh; Recombinant SENP8, Z-RLRGG-aminoluciferin luminescence, 60 min; inhibition, % at 12.5 µM; 6,200 tested, 40% active;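 active = mean inhibition across replicates above about 50%, limit read from the data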
SENP6 conf: confirmation of human SENP6 protease inhibitors; shares compounds with SENP7 inh; recombinant SENP6, Z-RLRGG-aminoluciferin luminescence; 6,200 tested, 58% active; inhibition, % at 12.5 µM; AID 488915
SENP7 confirm: human SENP7 inhibition, confirmed; shares compounds with SENP7 inh; recombinant SENP7, Z-RLRGG-aminoluciferin luminescence, 40 min; inhibition, % at 12.5 µM; 6,200 tested, 69% active; AID 488917
Casp3 SENP sel: caspase-3 inhibition (SENP selectivity assay); inhibition, % at 12.5 µM; purified caspase-3, Z-DEVD-aminoluciferin luminescence, 60 min; shares compounds with SENP7 inh; 6,200 tested, 60% active;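 active = mean inhibition above about 50%, limit read from the data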;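 note: plate controls were enzyme with DMSO for no effect and wells without caspase-3 for full effect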
SENP luc ctr: interferes with luciferase luminescence in SENP counter-screen. Pre-incubated SENP8/Z-RLRGG-aminoluciferin, luciferase luminescence interference. inhibition, % at 12.5 µM. AID 488919. 6,200 tested, 39% active. shares compounds with SENP7 inh;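 active = mean inhibition above about 50% when retested at one dose, limit read from the data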;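 note: plate controls were DMSO wells with completed reaction for no effect and substrate without enzyme for full effect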
Starred values were filed as active, the others as inactive; i = inactive; nt = no result given. An excerpt weighted towards active compounds, which were near 3% of everything screened.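 Rule for the calls, unless noted: active = mean inhibition above about 50% in the one-dose retest (limit read from the data); inactive = the rest.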

SMILES	SENP7 inh	SENP8 block-1	C8 TRAIL sens	SENP8 block-2	SENP6 inh	PPC-1+TRAIL kill	SENP8 confirm	SENP6 conf	SENP7 confirm	Casp3 SENP sel	SENP luc ctr
O=C(Nc1ccc(F)cc1)C1=CC(=O)N2CCN=C2S1	-8	nt	nt	-3	2	6	nt	nt	nt	nt	nt
Cc1ccc(COc2ccc3c(c2)OCO3)cc1	86*	7	18	75*	91*	nt	48	85*	98*	70*	31
c1cc2c3c(cccc3c1)C(N1CCCCC1)=N2	13	-240	5	36	69*	5	-9	-5	-9	3	3
CC1=C(C(=O)Nc2ccc(CC(=O)NCc3ccccc3C)cc2)SCCO1	-5	2	39	-5	-10	nt	nt	nt	nt	nt	nt
CCC1CN(C(=O)N2CCC(C(=O)Nc3ccccc3F)CC2)c2ccccc2O1 (stereo not drawn)	-6	1	-4	-2	15	nt	nt	nt	nt	nt	nt
C/C(=N/NC(=O)c1cccs1)c1cccs1	62*	-12	17	15	33	28	25	25	70*	63*	32
COC(=O)[C@@H](N)Cc1ccc(O)cc1	-15	nt	nt	-10	-14	12	nt	nt	nt	nt	nt
CCOC(=O)C1=CN(Cc2cccc(-c3cccnc3)c2)S(=O)(=O)N(C)C1C (stereo not drawn)	0	10	2	nt	nt	nt	nt	nt	nt	nt	nt
Nc1ccc2nn(-c3ccccc3)nc2c1	43	-410	22	66*	74*	21	-5	65*	82*	62*	31
Cc1ccc(-c2nc3ccccc3nc2Cl)cc1	1	13	-14	-7	-10	0	nt	nt	nt	nt	nt
CN=C(Nc1ccc(C(=O)OC)s1)c1ccc(Cl)cc1	3	16	-10	1	-5	28	nt	nt	nt	nt	nt
CCCCCCc1cc2cc(C(=O)Nc3cccc(OC)c3)c(=O)oc2cc1O	-4	-276	29	-11	-13	-26	nt	nt	nt	nt	nt
O=C(CCSc1ccc(Cl)cc1)N1CCOCC1	0	26	-6	0	-1	7	nt	nt	nt	nt	nt
CN(C)CCN1C(=O)NC(C)(c2ccc([N+](=O)[O-])cc2)C1=O (stereo not drawn)	-3	8	-4	-12	-35	-13	nt	nt	nt	nt	nt
COc1ccccc1C(=O)O/N=C(\N)c1ccccn1	9	15	26	38	53*	34	41	30	58*	74*	54*
Cc1cc(C)nc(NC(=O)c2cccs2)n1	-14	27	-1	-8	-29	18	nt	nt	nt	nt	nt
O=C(Nc1ccc(NC(=O)c2ccco2)cc1)c1ccc2c(c1)OCO2	62*	4	-2	31	54*	33	6	13	-3	8	3
Cc1ccccc1/C=C1\CCCc2ccccc2C1=O	97*	2	24	95*	88*	30	95*	98*	102*	93*	94*
CC1(C)Oc2ccc(NC(=O)C3COc4ccccc4O3)cc2O1 (stereo not drawn)	48	30	33	27	66*	8	72*	72*	93*	71*	77*
CN(C)c1ccc(C(=O)Nc2cccc(S(=O)(=O)NC3=NCCCCC3)c2)cc1	4	-91	27	-5	-29	nt	nt	nt	nt	nt	nt
CC(C)(c1ccccc1)c1ccc(OCc2ccc(C(=O)O)o2)cc1	12	18	-3	61*	73*	nt	6	73*	73*	6	78*
COc1ccc(NC(=O)c2cc(C3CCCCN3C(=O)CCCc3ccccc3)on2)c(C)c1 (stereo not drawn)	nt	6	-27	nt	nt	nt	nt	nt	nt	nt	nt
CCCS(=O)(=O)NC(=O)C1(C)CCCN(C(=O)C2(c3ccc(Cl)cc3)CCCC2)C1 (stereo not drawn)	nt	12	-3	nt	nt	nt	nt	nt	nt	nt	nt
Cc1nn(CC(C)C)c(Cl)c1C(=O)N(C)CC(=O)Nc1ccc(Cl)cc1	nt	15	0	nt	nt	nt	nt	nt	nt	nt	nt
COc1ccc(-c2ccc(NC(=O)c3ccco3)cc2)nn1	94*	-38	83*	90*	91*	nt	90*	90*	99*	96*	68*
SMILES	SENP7 inh	SENP8 block-1	C8 TRAIL sens	SENP8 block-2	SENP6 inh	PPC-1+TRAIL kill	SENP8 confirm	SENP6 conf	SENP7 confirm	Casp3 SENP sel	SENP luc ctr
Nc1c(Cl)cc2c(c1Oc1ccccc1)C(=O)c1ccccc1C2=O	-5	33	6	42	58*	-4	10	-3	6	6	2
N#C/C(=C\c1ccc(O)cc1)c1nc2ccccc2o1	63*	-83	-13	74*	84*	7	81*	80*	93*	62*	74*
CCOc1ccc(-c2nnc(-c3cccs3)o2)cc1	85*	-284	37	73*	48	37	38	62*	60*	72*	22
COc1ccc(C(=O)N=c2sc3c(C)ccc(OC)c3n2C)cc1	99*	-405	-14	90*	98*	23	-18	1	15	8	25
CC(=O)c1sc(NC(=O)c2ccccc2F)nc1C	87*	3	27	83*	83*	27	86*	84*	97*	93*	85*
CC(=O)Nc1cc2nn(-c3ccccc3)nc2cc1Cl	76*	-478	43	30	69*	-1	7	11	32	35	7
Nc1cccc(-c2nc3ccc(C(=O)c4ccccc4)cc3[nH]2)c1	81*	-24	63*	71*	85*	nt	80*	76*	93*	63*	83*
Cn1nc(C(=O)NCC(=O)Nc2ccc(F)c(F)c2)ccc1=O	nt	25	5	nt	nt	nt	nt	nt	nt	nt	nt
CCCc1nnc(NC(=O)c2nc(S(=O)(=O)Cc3ccc(C)cc3)ncc2Cl)s1	-4	8	25	-1	1	nt	nt	nt	nt	nt	nt
CCOc1ccc(C2=CSC3=NCCN23)cc1Cl	-14	4	7	-16	-11	nt	nt	nt	nt	nt	nt
O=[N+]([O-])c1ccc(O)c(/C=N/Nc2ccccn2)c1	nt	31	42	nt	nt	45	nt	nt	nt	nt	nt
S=c1nc(-c2ccccc2)oc2c1CCCC2	88*	20	-4	75*	92*	24	36	48	63*	41	54*
CCc1ccc(N2CC(C(=O)Nc3ccc(S(=O)(=O)NCC4CCCO4)cc3)CC2=O)cc1 (stereo not drawn)	-1	6	0	-1	-15	nt	nt	nt	nt	nt	nt

Compound activity as filed in PubChem.
